# Measured values as given in a collection of fitness landscapes (doi:10.1016/j.celrep.2020.107928).
# In all, about 81,000 sequences were measured (“one-hybrid fitness for binding NBS DNA”: median about -0.1, highest 2% from about 0.36 on). This is one part of a sample in which the highest values are shown more often than they occur.
# B1: Caulobacter ParB omega fusion; a variant is named by its letters at X, in order, B8GW30 (parent)
# chain: MESVVVGEPGMSEGRRGLGRGLSALLGEVDAAPAQAPGEQLGGSREAPIEILQRNPDQPRRTFREEDLEDLSNSIREKGVLQPILVRPSPDTAGEYQIVAGERAWRAAQRAGLKTVPIMVRELDDLAVLEIGIIENVQRADLNVLEEALSYKVLMEKFERTQENIAQTIGKSXSHVANXMRLLXLPDEVQSYLVSGELTAXHARAIAAAADPVALAKQIIEGGLSVRETEALARKAPNLSAGKSKGGRPPRVKDTDTQALESDLSSVLGLDVSIDHRGSTGTLTITYATLEQLDDLCNRLTRGI
# Variants of: B1
# Experiment: one-hybrid fitness for binding NBS DNA (the Noc-binding site; scaled: cognate 1, non-cognate 0); higher = stronger binding
# Details: with NBS DNA site
# Method in brief: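 Caulobacter ParB libraries with four specificity codons randomised were screened by bacterial one-hybrid selection in the E. coli USO strain, using a HIS3 reporter whose site lies 19 bp from the promoter. Selection ran for 48 hours at 37°C on M9 lacking histidine, with 0.1 mM IPTG and 5 mM 3-AT. Plasmids were Illumina-sequenced before and after selection, three replicate libraries were pooled, and variants with under 10 reads were dropped. Fitness is the log change in each variant's read ratio to wild type, rescaled against the cognate and non-cognate sites.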
row,Variant,one-hybrid fitness for binding NBS DNA
1,LIKT,≤ 0.2
2,VQSV,≤ 0.2
3,DCSG,≤ 0.2
4,TPHH,≤ 0.2
5,LLVG,≤ 0.2
6,TAIG,≤ 0.2
7,HVIC,≤ 0.2
8,VVRW,≤ 0.2
9,RMCR,0.433
10,RMDR,≤ 0.2
11,RMCH,≤ 0.2
12,RMNN,≤ 0.2
13,RMNR,0.545
14,RMCN,≤ 0.2
15,NAAS,≤ 0.2
16,FAAL,≤ 0.2
17,FARL,≤ 0.2
18,FAFL,0.451
19,FAFR,0.364
20,FAAR,≤ 0.2
21,FAYR,≤ 0.2
22,MKNR,≤ 0.2
23,NTMM,≤ 0.2
24,VTYY,≤ 0.2

row,Variant,one-hybrid fitness for binding NBS DNA
1,HWST,≤ 0.2
2,WHPR,≤ 0.2
3,RPLR,≤ 0.2
4,RKLH,0.227
5,RSLR,0.339
6,RKLN,≤ 0.2
7,RCLR,0.416
8,RKLR,0.525
9,VCVG,≤ 0.2
10,QFIL,≤ 0.2
11,QQSQ,≤ 0.2
12,QQRQ,0.421
13,QQVQ,0.395
14,QQLQ,≤ 0.2
15,QQYQ,≤ 0.2
16,QQVF,≤ 0.2
17,QQKQ,0.493
18,QQAQ,≤ 0.2
19,FDNG,≤ 0.2
20,NNAW,≤ 0.2
21,YMTS,≤ 0.2
22,GPQR,≤ 0.2
23,YAEG,≤ 0.2
24,QGWN,≤ 0.2

row,Variant,one-hybrid fitness for binding NBS DNA
1,VMDS,≤ 0.2
2,LDDR,≤ 0.2
3,SESE,≤ 0.2
4,DLGS,≤ 0.2
5,RPRT,≤ 0.2
6,RAWT,0.236
7,RART,0.621
8,RAYT,0.353
9,RFRT,0.456
10,RCRT,0.706
11,RIPT,≤ 0.2
12,RIRT,0.615
13,RFDT,≤ 0.2
14,RIYT,0.34
15,RFYT,≤ 0.2
16,RERT,≤ 0.2
17,PNYV,≤ 0.2
18,RQPS,≤ 0.2
19,SQNC,≤ 0.2
20,HISC,≤ 0.2
21,LSFT,≤ 0.2
22,TGSY,≤ 0.2
23,KYSS,≤ 0.2
24,CQDS,≤ 0.2

row,Variant,one-hybrid fitness for binding NBS DNA
1,RCDT,0.266
2,RSIT,≤ 0.2
3,RSRT,0.602
4,RCYT,0.517
5,RPYT,≤ 0.2
6,RSYT,0.322
7,CPVW,≤ 0.2
8,KHGP,≤ 0.2
9,QYFN,≤ 0.2
10,QYFR,0.366
11,QYAN,≤ 0.2
12,QYFS,≤ 0.2
13,QYAR,0.517
14,QYAH,≤ 0.2
15,INHG,≤ 0.2
16,YKQS,≤ 0.2
17,TADE,≤ 0.2
18,RRLP,≤ 0.2
19,RRLS,0.606
20,RRLD,≤ 0.2
21,RPLS,≤ 0.2
22,RRLH,0.365
23,RSLS,0.303
24,RCLS,0.396

row,Variant,one-hybrid fitness for binding NBS DNA
1,RCLH,≤ 0.2
2,RRLN,0.23
3,GLNS,≤ 0.2
4,KRSF,≤ 0.2
5,ASNS,≤ 0.2
6,DKMS,≤ 0.2
7,HKVM,≤ 0.2
8,VYHT,≤ 0.2
9,KGST,≤ 0.2
10,WSCT,≤ 0.2
11,QKFR,0.435
12,QKFH,≤ 0.2
13,QKAH,≤ 0.2
14,QKFP,≤ 0.2
15,QKAR,0.606
16,QKAK,≤ 0.2
17,GQKR,0.201
18,SYQK,≤ 0.2
19,QSDR,0.317
20,QHDR,0.336
21,QDDR,≤ 0.2
22,QINR,0.479
23,QINN,≤ 0.2
24,QSNR,0.62

row,Variant,one-hybrid fitness for binding NBS DNA
1,QSNP,≤ 0.2
2,QCDR,0.402
3,QHNR,0.618
4,QIDR,0.234
5,QHNP,≤ 0.2
6,QPDR,≤ 0.2
7,PRGP,≤ 0.2
8,QPNR,0.236
9,QLND,≤ 0.2
10,QANN,≤ 0.2
11,QCNR,0.751
12,QLNR,0.551
13,QADR,0.314
14,QLDR,0.295
15,QANR,0.583
16,QFNR,0.268
17,NTLI,≤ 0.2
18,VIMF,≤ 0.2
19,LAGN,≤ 0.2
20,EMRR,0.21
21,ADQR,≤ 0.2
22,FNIT,≤ 0.2
23,RPMM,≤ 0.2
24,GCIC,≤ 0.2

row,Variant,one-hybrid fitness for binding NBS DNA
1,QTYR,0.691
2,NTRR,0.235
3,QTNG,0.286
4,QTNK,0.304
5,QTNR,0.936
6,QTDP,≤ 0.2
7,DTRR,0.303
8,QTRR,1.15
9,QTDR,0.483
10,PSTM,≤ 0.2
11,IDSK,≤ 0.2
12,HNGW,≤ 0.2
13,VPAW,≤ 0.2
14,YCQT,≤ 0.2
15,TPGL,≤ 0.2
16,LPPV,≤ 0.2
17,HSKL,≤ 0.2
18,IRVT,≤ 0.2
19,IRDT,≤ 0.2
20,CRVT,≤ 0.2
21,ISNT,≤ 0.2
22,ICKS,≤ 0.2
23,IRKD,≤ 0.2
24,IRNT,0.451

row,Variant,one-hybrid fitness for binding NBS DNA
1,IRKS,0.37
2,IRKT,0.471
3,ISKT,≤ 0.2
4,CCKT,≤ 0.2
5,CRKT,0.365
6,NWRM,≤ 0.2
7,VPHA,≤ 0.2
8,QWQG,≤ 0.2
9,FVWR,≤ 0.2
10,DGRN,≤ 0.2
11,NANS,≤ 0.2
12,VHVA,≤ 0.2
13,KSLV,≤ 0.2
14,HSRL,≤ 0.2
15,ICRT,≤ 0.2
16,IRDR,≤ 0.2
17,IRYT,≤ 0.2
18,IRYR,0.226
19,ICRR,0.291
20,IRRR,0.601
21,ICNR,≤ 0.2
22,IRRT,0.423
23,IRNR,0.422
24,ISKR,0.243

row,Variant,one-hybrid fitness for binding NBS DNA
1,IRKR,0.67
2,ICKR,0.273
3,HAYM,≤ 0.2
4,CMSN,≤ 0.2
5,ARHS,≤ 0.2
6,TQNT,≤ 0.2
7,TSWF,≤ 0.2
8,VQPL,≤ 0.2
9,RWGG,≤ 0.2
10,MFWL,≤ 0.2
11,RIRE,≤ 0.2
12,TLNG,≤ 0.2
13,DAAP,≤ 0.2
14,GRNT,≤ 0.2
15,VFAC,≤ 0.2
16,QHYA,0.291
17,QCRA,0.658
18,QAYA,0.249
19,QPRA,≤ 0.2
20,QCYA,0.328
21,QARA,0.519
22,QHDA,≤ 0.2
23,QADA,≤ 0.2
24,QMRA,0.569

row,Variant,one-hybrid fitness for binding NBS DNA
1,QHRA,0.533
2,QMDA,≤ 0.2
3,QMYA,0.267
4,QTEQ,≤ 0.2
5,PTMF,≤ 0.2
6,HNHR,≤ 0.2
7,PCGG,≤ 0.2
8,TWLL,≤ 0.2
9,LKVE,≤ 0.2
10,PCRQ,≤ 0.2
11,SSRV,≤ 0.2
12,HLTD,≤ 0.2
13,QLDA,≤ 0.2
14,QLYA,≤ 0.2
15,QSRA,0.516
16,QIRA,0.386
17,QSYA,0.208
18,QKRA,0.539
19,QSDA,≤ 0.2
20,QLRA,0.479
21,QIYA,≤ 0.2
22,QKYA,0.249
23,QKFA,≤ 0.2
24,QIAA,≤ 0.2

row,Variant,one-hybrid fitness for binding NBS DNA
1,MCAS,≤ 0.2
2,PTRY,≤ 0.2
3,CVKD,≤ 0.2
4,PVDC,≤ 0.2
5,YENN,≤ 0.2
6,QHSL,≤ 0.2
7,RRVM,0.206
8,RRKM,0.647
9,RRVD,≤ 0.2
10,RRYG,0.331
11,RCVS,0.335
12,RRRG,0.497
13,RCKM,0.238
14,RRRM,0.651
15,RRYM,0.296
16,RCRM,0.231
17,RRVS,0.605
18,RRDG,≤ 0.2
19,HRIT,≤ 0.2
20,SNQT,≤ 0.2
21,TVTC,≤ 0.2
22,GVCG,≤ 0.2
23,MMPN,≤ 0.2
24,MEVE,≤ 0.2

row,Variant,one-hybrid fitness for binding NBS DNA
1,LLMQ,≤ 0.2
2,CKKG,≤ 0.2
3,RRRF,0.442
4,RRKD,0.226
5,RRDF,≤ 0.2
6,RRKE,0.214
7,RRVN,0.238
8,RRKS,0.68
9,RRKN,0.646
10,RRVP,≤ 0.2
11,RRYP,≤ 0.2
12,RRKP,0.379
13,RRYF,≤ 0.2
14,RCKN,0.27
15,TKMW,≤ 0.2
16,MWVR,≤ 0.2
17,CLAT,≤ 0.2
18,TSDV,≤ 0.2
19,AMPA,≤ 0.2
20,PHPV,≤ 0.2
21,QICI,≤ 0.2
22,IYNQ,≤ 0.2
23,TYVC,≤ 0.2
24,YDYM,≤ 0.2

row,Variant,one-hybrid fitness for binding NBS DNA
1,LLAR,≤ 0.2
2,RRVH,0.321
3,RCKF,≤ 0.2
4,RRKK,0.438
5,RCKK,0.248
6,RRKF,0.484
7,RRKH,0.798
8,RRVF,≤ 0.2
9,RRVY,0.301
10,RRVK,≤ 0.2
11,RSKY,0.29
12,RRKY,0.79
13,RRKL,0.259
14,SCIR,≤ 0.2
15,RESS,≤ 0.2
16,WPIG,≤ 0.2
17,WPLC,≤ 0.2
18,PERM,≤ 0.2
